# ± gives the standard deviation of the averaged measurements. Whole data set: some 33,000 sequences, median “E-score (rank enrichment, -0.5 to 0.5)” near -0.0043, cut for the highest 2% near 0.24. The sample as a whole holds a higher share of the highest values than the screen did.
# Tested on: 2Sp-muMax20 (muMax20 with two 2,6-bis(methyl)pyridine Cys staples)
# Assay: PBM 8-mer E-score (E-score (rank enrichment, -0.5 to 0.5)); higher = stronger preferential binding
# Protocol: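 Protein binding microarray (universal PBM chip covering all 10-mers in fixed probe flanks) with chemically synthesized human Max(13-93) bHLH-LZ analogs (not full-length Max) bearing noncanonical residues (hArg, Tha, Aib, Nle at 65) and aromatic Cys staples. Read-out per 8-mer (and its reverse complement): E-score (rank-based enrichment, -0.5 to 0.5) and Z-score of median probe intensity.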
row,Sequence,PBM 8-mer E-score
1,AATGGCAA,0.00112 ± 0.089
2,AGGTGGAT,-0.1057 ± 0.00054
3,AACGCGTT,0.0704 ± 0.016
4,CACATGTC,0.0937 ± 0.018
5,CATACAAA,0.0246 ± 0.065
6,AGACACAC,0.158 ± 0.0089
7,CAGCGATC,-0.158 ± 0.022
8,CATCTTGA,0.00562 ± 0.03
9,CACATCTA,0.258 ± 0.014
10,GACTACTA,0.12 ± 0.12
11,CGCTCCGC,-0.154 ± 0.17
12,ATTACATA,0.0685 ± 0.037
13,AGCCGTTA,-0.114 ± 0.018
14,ACAAAGCT,0.00391 ± 0.011
15,ACAGTTAG,0.074 ± 0.026
16,ACCCCTCC,0.246 ± 0.0062
17,GGGCAAAC,-0.0742 ± 0.046
18,AAAATGCA,0.145 ± 0.012
19,GATACCTA,0.155 ± 0.013
20,ATGTTTTA,0.0882 ± 0.015
21,AAGCGTGG,0.0965 ± 0.049
22,GACTAGAA,0.177 ± 0.023
23,CCCAGGTA,-0.0104 ± 0.052
24,GTGACTAA,0.0929 ± 0.037
25,AATTTGGG,0.254 ± 0.017
26,CACGAAAC,0.164 ± 0.018

row,Sequence,PBM 8-mer E-score
1,AGGTATCG,-0.0734 ± 0.073
2,GTCTAGTA,0.246 ± 0.021
3,TCTATAAA,0.213 ± 0.036
4,CGCCCCAA,0.3051 ± 0.0025
5,AGAGTTGC,-0.124 ± 0.013
6,TCATCTAA,0.00256 ± 0.03
7,GCAACGTA,-0.119 ± 0.038
8,ATTGTCTA,0.269 ± 0.012
9,CCCCGATC,-0.166 ± 0.013
10,ATCATATA,0.254 ± 0.041
11,GTGTATTA,0.239 ± 0.069
12,ACGTGGTA,0.146 ± 0.11
13,AGCTGGGA,-0.08 ± 0.019
14,TAGTCAAA,0.27 ± 0.033
15,AACCGTAA,0.0404 ± 0.047
16,CTAACACA,0.0336 ± 0.063
17,GCCCCATA,0.29 ± 0.019
18,TGTGCAAA,-0.0258 ± 0.033
19,AAAACGGC,0.295 ± 0.024
20,AGAACGGA,-0.258 ± 0.028
21,ATGTACTA,0.258 ± 0.061
22,TCCACCCA,0.00246 ± 0.039
23,CGCGTGAG,0.219 ± 0.012
24,CTATTTCC,0.26 ± 0.051
25,TATAATCA,0.248 ± 0.026
26,AGCACGTA,0.0888 ± 0.021

row,Sequence,PBM 8-mer E-score
1,GAGCCAGA,-0.216 ± 0.14
2,CCGTTCAA,0.137 ± 0.026
3,GATGTATA,0.107 ± 0.023
4,CTACGTGA,-0.0272 ± 0.054
5,AATATAAC,0.203 ± 0.11
6,ATTTGGGA,0.173 ± 0.068
7,ACAGCCAC,-0.0111 ± 0.073
8,CCGGCAGG,-0.199 ± 0.041
9,CTACGTAA,0.0719 ± 0.058
10,CGCTATAG,0.0363 ± 0.071
11,ATCAATCG,0.16 ± 0.038
12,CAAATAAC,0.238 ± 0.041
13,AATTCTAA,0.133 ± 0.092
14,AGCATGCA,0.301 ± 0.023
15,AGATTGGC,-0.253 ± 0.0034
16,ATATTATG,0.274 ± 0.083
17,TAATCCAA,0.256 ± 0.031
18,AAGCGCTC,0.0083 ± 0.034
19,CAATATGC,0.128 ± 0.021
20,GATAAACC,-0.167 ± 0.039
21,TATTTAAA,0.155 ± 0.05
22,GCTAAGTA,0.034 ± 0.091
23,CTATGGAG,0.0519 ± 0.034
24,GTGTGGAA,0.118 ± 0.01
25,CCGGATCA,-0.0752 ± 0.094
26,GATAATTA,0.196 ± 0.061

row,Sequence,PBM 8-mer E-score
1,ACCGCCCC,0.132 ± 0.0083
2,CTGTAATC,0.0629 ± 0.045
3,ACAAGTCT,0.287 ± 0.028
4,AATACTTA,0.05682 ± 0.00026
5,ACTGAGGG,-0.0464 ± 0.034
6,ACATTCAG,0.0112 ± 0.042
7,ATCGATAA,0.00019 ± 0.013
8,CTGATCAA,-0.0225 ± 0.021
9,AAAAGGCC,0.3 ± 0.0042
10,ACTCACTG,0.0171 ± 0.1
11,GGACGTGA,-0.181 ± 0.05
12,CAATTATA,0.176 ± 0.028
13,AGTGCATG,0.0577 ± 0.061
14,CAATATTC,0.0714 ± 0.068
15,AGCTAGAC,-0.14 ± 0.029
16,GAAAATTA,0.291 ± 0.063
17,CACACGCG,0.281 ± 0.035
18,AAATAAAA,0.175 ± 0.059
19,ACATATAT,0.309 ± 0.061
20,AAATATTG,0.075 ± 0.0023
21,ACCACCCG,-0.146 ± 0.077
22,AGCCCATA,0.238 ± 0.035
23,TACGTAAA,0.183 ± 0.046
24,AATTCCCA,0.23782 ± 0.00023
25,AAGTGGGG,0.1713 ± 0.001
26,AGTCACGC,0.26 ± 0.037

row,Sequence,PBM 8-mer E-score
1,AACAGATA,-0.0996 ± 0.022
2,TACAGGTA,0.0603 ± 0.031
3,GACATATA,0.12 ± 0.0021
4,CCGCACCG,-0.232 ± 0.037
5,TTCTAAAA,-0.19 ± 0.05
6,ATAATGTC,0.0928 ± 0.013
7,AGTACAAA,0.134 ± 0.1
8,CCTAAATA,0.125 ± 0.0015
9,CATTCTAA,0.00098 ± 0.075
10,AATCGATT,0.0682 ± 0.041
11,CTGTACAA,0.0666 ± 0.029
12,AATACAAT,0.0568 ± 0.04
13,CGAACATA,0.255 ± 0.034
14,CAATAATC,0.0969 ± 0.081
15,CAACGGCC,-0.302 ± 0.033
16,GGCTGGGA,-0.0185 ± 0.052
17,GAATGACA,-0.0425 ± 0.0067
18,AAGGCGAG,-0.114 ± 0.11
19,ACCAGCGA,-0.0875 ± 0.13
20,CCTATAAA,-0.143 ± 0.042
21,GATGGGTA,0.249 ± 0.014
22,CTAATCTA,0.0847 ± 0.035
23,AAAAAGCC,0.0819 ± 0.062
24,GTGATACA,0.0186 ± 0.033
25,ACCTCTCT,-0.0431 ± 0.11
26,ACGACGCT,-0.0201 ± 0.033

row,Sequence,PBM 8-mer E-score
1,ATAATACC,0.209 ± 0.033
2,GTCGCGAA,-0.143 ± 0.017
3,TAAATAAA,0.129 ± 0.012
4,ACACGTAC,-0.0036 ± 0.092
5,CACGCGTC,0.2622 ± 0.0015
6,AATTATAG,0.148 ± 0.082
7,ACCCAGCA,-0.107 ± 0.015
8,TTACATAA,0.259 ± 0.0094
9,AACGCCTT,-0.0913 ± 0.021
10,AATGGATG,-0.124 ± 0.015
11,CATGGCAG,0.0778 ± 0.016
12,AACGTGGC,0.163 ± 0.041
13,AATACGCT,0.217 ± 0.0037
14,CTTACCAC,0.0166 ± 0.11
15,TATCCATA,0.15 ± 0.012
16,ACGAACTA,-0.0202 ± 0.1
17,ATGGTAAT,0.0649 ± 0.056
18,ATAATAAT,0.14 ± 0.084
19,CCTTATTA,0.28 ± 0.003
20,GAAGTCTA,0.0975 ± 0.1
21,GTTACATA,0.106 ± 0.096
22,GTATAGAC,0.121 ± 0.0088
23,CTATAAAA,-0.0627 ± 0.04
24,GCGTGGTA,0.237 ± 0.045
25,ACCTCGTC,-0.0184 ± 0.011
26,ATATTCAG,0.126 ± 0.074

row,Sequence,PBM 8-mer E-score
1,CCGGGAAA,-0.0853 ± 0.032
2,GGCGCGTA,0.126 ± 0.013
3,ATCACATC,0.0931 ± 0.021
4,AACATAAC,0.278 ± 0.052
5,CACACACC,-4e-05 ± 0.065
6,AAGGGGGG,-0.275 ± 0.053
7,GTACACTA,-0.172 ± 0.087
8,ACCAAGAC,-0.0903 ± 0.027
9,ACCCACGA,-0.0222 ± 0.03
10,GGGGTCGA,-0.0201 ± 0.04
11,ACCCCTAG,0.0238 ± 0.027
12,AAGCTTAA,-0.0812 ± 0.033
13,ATACTAAA,0.145 ± 0.13
14,CGGGTCCC,-0.36 ± 0.051
15,ACGCACAG,-0.104 ± 0.024
16,CGGGTACC,-0.168 ± 0.059
17,ATATGTGA,0.311 ± 0.022
18,TTAACTAA,0.248 ± 0.0099
19,ATTACCCC,0.169 ± 0.065
20,CCCCACAG,-0.0544 ± 0.039
21,AGGAGGGA,0.000855 ± 0.036
22,GGCACCAA,0.0196 ± 0.084
23,GCGGCCAC,-0.292 ± 0.061
24,CCAAAGGA,-0.134 ± 0.0027
25,ATATTAGC,0.166 ± 0.0073
26,ACCCTCCC,0.26 ± 0.043

row,Sequence,PBM 8-mer E-score
1,AGTGCAAG,0.0261 ± 0.015
2,CTTAACAA,0.05 ± 0.067
3,ACCGCAAA,-0.161 ± 0.043
4,GGCGCTAA,-0.136 ± 0.035
5,AATAATGC,0.143 ± 0.1
6,ACTGCCGC,-0.11 ± 0.0048
7,CATGTGGG,0.329 ± 0.026
8,CACATGAA,0.138 ± 0.035
9,ATAAATTA,0.303 ± 0.049
10,CAGAGATC,-0.137 ± 0.014
11,CGCATGCG,0.286 ± 0.02
12,ATTGAAGA,0.237 ± 0.023
13,ACACATAA,0.24 ± 0.037
14,CTTTTCAC,0.287 ± 0.021
15,CTATTCAG,0.00673 ± 0.056
16,ACCACATC,-0.0798 ± 0.011
17,GTTATAGA,0.175 ± 0.05
18,CCGTGACG,-0.127 ± 0.12
19,GATACAAA,0.084 ± 0.0085
20,CGGAATAC,-0.144 ± 0.035
21,CTACCCAA,0.0921 ± 0.061
22,CTTCTTTA,0.245 ± 0.01
23,CTGCGTTA,-0.0622 ± 0.026
24,AACCATTG,-0.145 ± 0.014
25,CATTCTTA,0.145 ± 0.085
26,GCACTCAA,-0.0947 ± 0.092

row,Sequence,PBM 8-mer E-score
1,GATTCAAA,0.0206 ± 0.051
2,CTCGGGTA,-0.193 ± 0.024
3,AATCTAAA,0.0534 ± 0.04
4,CGTTTATC,-0.0397 ± 0.011
5,CATAAAAA,0.17 ± 0.062
6,CTAGTAAA,0.12 ± 0.047
7,GCACATAA,0.121 ± 0.02
8,AATCCACT,-0.0636 ± 0.11
9,ATTAACTA,0.16 ± 0.003
10,ATACATTC,0.2884 ± 0.0017
11,AAACGCGT,-0.0801 ± 0.023
12,AGCATGCG,0.275 ± 0.0033
13,CTTAACTA,0.092 ± 0.0028
14,ATTTTTAG,-0.0464 ± 0.14
15,GGCGAGAC,-0.0185 ± 0.036
16,CAGATGTC,-0.0701 ± 0.0093
17,TGGGGAAA,0.306 ± 0.022
18,ACCTCACG,-0.0339 ± 0.093
19,AACGCGAG,0.0185 ± 0.046

# — the supplement of paper PMC12636033
